Experimental findings from PubChem BioAssay (NCATS) are described below.

For assay [1], the target named is Estrogen receptor (Homo sapiens) (UniProt P03372). The experiment in a line: qHTS assay for small molecule antagonists of estrogen receptor alpha signaling (AID 588513; active means well fitted curve in the direction sought with a large enough effect in the signal ratio, with a control signal flat, not every such curve was filed as active; the % refers to the signal ratio; further: on the % scale 0 is the no-effect control and ±100 the full control effect). The procedure, abridged:
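Antagonist-mode qHTS in ER-alpha-UAS-bla HEK 293 cells: compound titration, 0.5nM estradiol for 18 h, CCF4 fluorescence, Hill-derived IC50.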

The target is the same in assay [2]. The experiment in a line: qHTS assay for small molecule agonists of estrogen receptor alpha signaling (AID 588514).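 Further: 0% = vehicle only and 100% = reference agonist; nearly all actives have a fitted effect of over 70% in size.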 The procedure, abridged: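 Fluorescence from CCF4 cleavage reports ER-alpha-driven beta-lactamase expression in HEK 293 cells treated 18 hrs at 37 C. Data normalized to 17-beta-estradiol (20 nM) and DMSO, fitted to Hill equation.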
Assay [3] concerns the target Androgen receptor (Homo sapiens) (UniProt P10275). The experiment in a line: qHTS assay for small molecule agonists of androgen receptor signaling (AID 588515; active means well fitted curve in the direction sought with a large enough effect in the signal ratio, with a control signal flat; the % refers to the signal ratio; further: on the % scale 0 is the no-effect control and ±100 the full control effect). The note with it: AR-UAS-bla HEK293, beta-lactamase ratio, agonist 16 h; activation: stronger effect = higher value. In a few lines: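 Stimulation of an AR-responsive β-lactamase reporter in GripTite HEK293 cells was measured after 16 h compound exposure at 37 °C, via CCF4 fluorescence after 2 h RT. EC50 from Hill fits, normalized to R1881 at 30 nM.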
A general note: In qHTS, concentration-response curves come from the screen itself.

Assay [4] shares this target. The assay is described as follows: qHTS assay for small molecule antagonists of androgen receptor signaling (AID 588516; active means well fitted curve in the direction sought with a large enough effect in the signal ratio, with a control signal flat, not every such curve was filed as active; the % refers to the signal ratio; further: on the % scale 0 is the no-effect control and ±100 the full control effect). The procedure, abridged: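 Compounds tested in titration against 10 nM R1881 in AR-responsive bla reporter HEK 293 cells; CCF4 fluorescence (460/530 nm) after 16 h exposure gave IC50 and efficacy.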
For assay [5], the target named is Bile acid receptor (Homo sapiens) (UniProt Q96RI1). The assay is described as follows: qHTS assay for small molecule antagonists of farnesoid X receptor signaling (AID 588526). Further: on the % scale 0 is the no-effect control and ±100 the full control effect. In a few lines:
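Antagonist mode: titrated compounds tested against chenodeoxycholic acid stimulation (normalized to 50 uM CDCA and DMSO) in GeneBLAzer HEK293T cells for 16 h. Beta-lactamase read by CCF4 fluorescence; IC50 from Hill fits.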

For assay [6], the target named is Glucocorticoid receptor (Homo sapiens) (UniProt P04150). The experiment in a line: qHTS assay for small molecule agonists of glucocorticoid receptor signaling (AID 588532; active means well fitted curve in the direction sought with a large enough effect in the signal ratio, with a control signal flat; the % refers to the signal ratio;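 further: 100% = dexamethasone at 0.1 µM and 0% = DMSO only wells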). The note with it: HeLa MMTV-bla, beta-lactamase ratio, agonist, 18 h; stronger effect = higher value; percent of dexamethasone control, DMSO zero. In a few lines:
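Cells were plated and rested 3-5 h at 37 C, compounds were added in titration and incubated 18 h, then CCF4 substrate was loaded for 2 h at RT before reading blue/green fluorescence. EC50 came from Hill-equation fitting.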

The target is the same in assay [7]. The assay is described as follows: qHTS assay for small molecule antagonists of glucocorticoid receptor signaling (AID 588533; active means well fitted inhibition curve with a large enough effect in the signal ratio, with a control signal flat, not every such curve was filed as active; the % refers to the signal ratio; further: on the % scale 0 is the no-effect control and ±100 the full control effect). In a few lines: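 Antagonist-mode qHTS: compound titrations added to GRE-bla HeLa cells, then dexamethasone 2 nM final; 18 h, 37 C. CCF4 FRET fluorescence normalized to dexamethasone and DMSO; IC50 from Hill fit.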
A short description of assay [8]: qHTS assay for small molecule antagonists of peroxisome proliferator-activated receptor delta signaling (AID 588535; active means well fitted inhibition curve with a large enough effect in the signal ratio, with a control signal flat, not every such curve was filed as active; the % refers to the signal ratio;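 on max response: cells co-treated with a PPAR-delta agonist as stimulator during compound exposure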). The note with it: HEK293T PPARd-UAS-bla, beta-lactamase FRET ratio, 18 h; 460 nm channel. The procedure, abridged: (§1)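 Beta-lactamase reporter read-out (405 nm excitation, 460/530 nm emission) after CCF4 loading for 2 hrs at RT. HEK293T PPAR-delta-UAS-bla cells, 2% charcoal/dextran FBS, compounds for 18 hrs at 37 C. Hill fit gave IC50 and efficacy.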

Assay [9] addresses Peroxisome proliferator-activated receptor delta (Homo sapiens) (UniProt Q03181). Described as above. The procedure, abridged:
as §1

Assay [10] concerns the target Peroxisome proliferator-activated receptor gamma (Homo sapiens) (UniProt P37231). The experiment in a line: qHTS assay for small molecule agonists of peroxisome proliferator-activated receptor gamma signaling (AID 588536; active means well fitted curve in the direction sought with a large enough effect in the signal ratio, with a control signal flat, not every such curve was filed as active; the % refers to the signal ratio;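 further: 0% = DMSO basal wells and 100% = rosiglitazone at 2 µM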). The procedure, abridged:
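This is an agonist-mode beta-lactamase reporter assay in HEK293 PPAR-gamma-UAS-bla cells with 1% charcoal/dextran FBS. Compound titrations ran 16 h at 37 C before CCF4 detection. EC50 and efficacy are Hill fits scaled to 2 uM rosiglitazone (100%) and DMSO basal.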

The target is the same in assay [11]. The experiment in a line: qHTS assay for small molecule antagonists of peroxisome proliferator-activated receptor gamma signaling (AID 588537; active means well fitted inhibition curve with a large enough effect in the signal ratio, with a control signal flat, not every such curve was filed as active; the % refers to the signal ratio;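 further: reporter cells co-stimulated with 50 nM rosiglitazone agonist during compound treatment; % of control where 0% means no effect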). The procedure, abridged: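 Read-out: CCF4 fluorescence (ex 405, em 460/530 nm) after 2 h at RT. Cells were HEK293 carrying a UAS-bla reporter and treated 16 h at 37 C with compound plus rosiglitazone (50 nM final). Normalized to rosiglitazone and DMSO.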

In assay [12] the target is Vitamin D3 receptor (Homo sapiens) (UniProt P11473). The assay is described as follows: qHTS assay for small molecule antagonists of vitamin D receptor signaling (AID 588541). The procedure, abridged: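 VDR-UAS-bla HEK293T cells in 2% charcoal-stripped FBS were stimulated with 1-alpha,25-dihydroxyvitamin D3 (3 nM final) plus compound for 16 h at 37 C. The beta-lactamase CCF4 readout was normalized to 50 nM agonist and DMSO, and Hill fits gave IC50.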

For assay [13] the target is unchanged. The experiment in a line: qHTS assay for small molecule agonists of vitamin D receptor signaling (AID 588543).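 Further: 0% = DMSO basal and 100% = reference agonist control.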 In a few lines: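 Measured: β-lactamase reporter activity (CCF4, 405 nm excitation, 460/530 nm emission) in HEK293T VDR-UAS-bla cells after 16 h compound exposure at 37 °C. Normalization against 50 nM 1α,25-dihydroxyvitamin D3 and DMSO; Hill-fit EC50.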

The nature of assay [14]: qHTS assay for small molecule agonists of retinoid X receptor alpha signaling (AID 588544).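 On activation: 0% = DMSO basal wells and 100% = reference agonist.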 The note with it: HEK293T RXRa-UAS-bla, beta-lactamase reporter, 18 h; 530 nm emission.
Assay [15] addresses Retinoic acid receptor RXR-alpha (Homo sapiens) (UniProt P19793). Described as above.
In assay [16] the target is Thyroid hormone receptor beta (Homo sapiens) (UniProt P10828). The assay is described as follows: qHTS assay for small molecule agonists of thyroid hormone receptor beta signaling (AID 588545). In a few lines:
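HEK 293 TR-UAS-bla; agonist mode; 18 hrs, 37 C; CCF4, ex 405/em 460 and 530 nm; norm. T3 10 nM = 100%, DMSO = 0%; Hill fit → EC50, efficacy.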

Assay [17] in a line: qHTS assay for small molecule antagonists of retinoid X receptor alpha signaling (AID 588546; active means well fitted inhibition curve with a large enough effect in the signal ratio, with a control signal flat, not every such curve was filed as active; the % refers to the signal ratio). The note with it: HEK293T RXRa-UAS-bla, beta-lactamase ratio, antagonist mode; measured here: W530 green channel, cytotoxicity proxy. The procedure, abridged:
(§2)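 Beta-lactamase reporter inhibition, read as CCF4 fluorescence ratio (ex 405, em 460/530 nm) after 2 h at RT. HEK293T UAS-bla cells, 2500/well, were stimulated with 9-cis-RA at 500 or 100 nM final alongside test compound for 18 h at 37 C.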

For assay [18], the target named is Retinoic acid receptor RXR-alpha (Homo sapiens) (UniProt P19793). Described as above. The note with it: HEK293T RXRa-UAS-bla, beta-lactamase ratio, antagonist mode. The procedure, abridged: as §2
Assay [19] is described as follows: qHTS assay for small molecule activators of the p53 signaling pathway (AID 651743; active means well fitted activation curve with a large enough effect in the signal ratio, not every such curve was filed as active; the % refers to the signal ratio; further: series mostly up to about 92 µM; % of control where 0% means no effect). The note with it: HCT-116 p53RE-bla, beta-lactamase FRET ratio, 16 h; activation: stronger effect = higher value. In a few lines: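 Reporter: beta-lactamase driven by p53 response elements, stably integrated in HCT-116 cells. Cells seeded at 4,000/well, 5 h preincubation, compound (DMSO) 16 h at 37 C; B/G FRET substrate 2 h RT; fluorescence intensity read.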

Assay [20] in a line: qHTS assay for small molecule activators of the nuclear factor-kappa B (NF-kB) signaling pathway (AID 651749; active means well fitted activation curve with a large enough effect in the signal ratio; the % refers to the signal ratio; further: series mostly up to about 77 µM; % of control where 0% means no effect). The note with it: NF-kB-bla ME-180 cells, beta-lactamase FRET ratio, 16 h; activation: stronger effect = higher value. In a few lines:
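NF-kB-bla ME-180 cells, 2,000/well; 23 nL compound or DMSO pinned; 16 hr, 37C/5% CO2; beta-lactamase FRET read-out.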

Assay [21] is described as follows: qHTS assay for environmental chemicals that activate the Aryl hydrocarbon Receptor (AhR) signaling pathway (AID 651777; active means well fitted curve in the direction sought with a large enough effect; an effect the other way counts as inactive or inconclusive; further: % of control where 0% means no effect; nearly all actives have a fitted effect of over 15% in size). The note with it: 1A2-DRE human hepatoma cells, luciferase, 24 h; activation: stronger effect = higher value. In a few lines: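 Luminescence read-out: One-Glo added for 30 min at RT after 24 hr compound treatment (37 C, 5% CO2) of human hepatoma cells expressing a DRE/CYP1A2 promoter–luciferase reporter; increased signal indicates AhR activation.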

Assay [22] deals with Peroxisome proliferator-activated receptor alpha (Homo sapiens) (UniProt Q07869). The assay is described as follows: qHTS assay for small molecule agonists of the peroxisome proliferator-activated receptor alpha (PPARalpha) signaling pathway (AID 651778; active means well fitted curve in the direction sought with a large enough effect; an effect the other way counts as inactive or inconclusive; further: % of control where 0% means no effect). The note with it: PathHunter PPARalpha complementation, chemiluminescence, 6 h; max response: stronger effect = higher value. The procedure, abridged: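 Enzyme-fragment complementation assay in which ligand-bound PPARalpha translocates and forms an active enzyme that generates chemiluminescence. Cells were plated overnight, exposed to compound for 6 hr at 37 C, and then given detection reagent for 60 min at room temperature.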

Assay [23] can be described thus: qHTS assay for small molecule agonists of the antioxidant response element (ARE) signaling pathway measured by Nrf2-dependant transcriptional activity (AID 720636; active means well fitted curve in the direction sought with a large enough effect in the repeat runs; an effect the other way counts as inactive or inconclusive;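 further: HepG2 cells with an ARE-driven luciferase reporter; % of control where 0% means no effect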). The procedure, abridged:
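HepG2 ARE-luc reporter line, 1% dialyzed FBS; 6 hr attachment at 37 C, compound pinned in, 16 hr at 37 C/5% CO2; ONE-Glo, 30 min RT, luminescence read.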

Assay [24] in a line: qHTS assay for small molecule agonists of the antioxidant response element (ARE) signaling pathway measured by Nrf2-dependant transcriptional activity - cell viability counter screen (AID 720653; active means well fitted curve in the direction sought with a large enough effect in the repeat runs; an effect the other way counts as inactive or inconclusive; further: on the % scale 0 is the no-effect control and ±100 the full control effect). The note with it: ARE-bla HepG2 viability, CellTiter-Glo ATP luminescence, 16 h; max response: stronger effect = lower value. In a few lines: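 ARE-bla HepG2 cells treated with compounds for 16 h at 37C; this counter screen measures viability as intracellular ATP by CellTiter-Glo luminescence after 30 min at room temperature.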

A short description of assay [25]: qHTS assay for cell viability of HEK293 cells (AID 743288; active means well fitted curve in the direction sought with a large enough effect; an effect the other way counts as inactive or inconclusive; further: on the % scale 0 is the no-effect control and ±100 the full control effect; nearly all actives have a fitted effect of over 50% in size). The note with it: ATP luminescence (CellTiter-Glo), 18 h; max response: stronger effect = lower value. The procedure, abridged:
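HEK293, 18 h, 37 C, ATP luminescence. Cells at 2,000/well were allowed at least 5 h to settle before dosing; CellTiter-Glo developed 30 min at RT.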

Assay [26] in a line: qHTS assay for cell viability of the p53RE-bla HCT-116 cell line (AID 743292; active means well fitted curve in the direction sought with a large enough effect; an effect the other way counts as inactive or inconclusive; further: on the % scale 0 is the no-effect control and ±100 the full control effect; nearly all actives have a fitted effect of over 55% in size). In a few lines:
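Luminescent ATP quantitation (CellTiter-Glo) served as the viability read-out; reagent was added after 16 h compound exposure at 37 C and read after 30 min at room temperature. Cells: p53RE-bla HCT-116, 4,000 per well.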

Assay [27] deals with Cytochrome P450 3A4 (Homo sapiens) (UniProt P08684). The experiment in a line: qHTS Assay for Activators of Cytochrome P450 3A4 (AID 885; active means well fitted curve in the direction sought with a large enough effect; an effect the other way counts as inactive or inconclusive; further: nearly all actives have a fitted effect of over 65% in size). In a few lines:
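Luminescent readout of luciferin formed from 25 uM Luciferin-PPXE (KM level) by 20 nM CYP3A4 in 200 mM KPO4, with 60 min NADPH-driven reaction at room temperature after 10 min compound exposure. Ketoconazole (57 uM) defined 100% inhibition.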

The target of assay [28] is DNA dC->dU-editing enzyme APOBEC-3G (Homo sapiens) (UniProt Q9HC16). The experiment in a line: qHTS for inhibitors of Vif-A3G interactions: Validation (AID 588379; active means well fitted curve in the direction sought with a large enough effect; an effect the other way counts as inactive or inconclusive; further: 0% is about no effect). The procedure, abridged: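 Yellow fluorescence (Ex 488, Em 500-530) of Vif-coexpressing HeLa A3G-eYFP cells, scanned by Acumen cytometer, reports blocked A3G degradation. Cells plated at 700/well overnight at 37 deg C before compound addition, then a further overnight compound incubation at 37 deg C.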

Structures are written as SMILES. Inconclusive results are not listed. Activity calls are given as the source filed them. Unless noted, the call rests on the fitted dose curve.

Chain of Glucocorticoid receptor (Homo sapiens) (P04150 whole entry, looked up): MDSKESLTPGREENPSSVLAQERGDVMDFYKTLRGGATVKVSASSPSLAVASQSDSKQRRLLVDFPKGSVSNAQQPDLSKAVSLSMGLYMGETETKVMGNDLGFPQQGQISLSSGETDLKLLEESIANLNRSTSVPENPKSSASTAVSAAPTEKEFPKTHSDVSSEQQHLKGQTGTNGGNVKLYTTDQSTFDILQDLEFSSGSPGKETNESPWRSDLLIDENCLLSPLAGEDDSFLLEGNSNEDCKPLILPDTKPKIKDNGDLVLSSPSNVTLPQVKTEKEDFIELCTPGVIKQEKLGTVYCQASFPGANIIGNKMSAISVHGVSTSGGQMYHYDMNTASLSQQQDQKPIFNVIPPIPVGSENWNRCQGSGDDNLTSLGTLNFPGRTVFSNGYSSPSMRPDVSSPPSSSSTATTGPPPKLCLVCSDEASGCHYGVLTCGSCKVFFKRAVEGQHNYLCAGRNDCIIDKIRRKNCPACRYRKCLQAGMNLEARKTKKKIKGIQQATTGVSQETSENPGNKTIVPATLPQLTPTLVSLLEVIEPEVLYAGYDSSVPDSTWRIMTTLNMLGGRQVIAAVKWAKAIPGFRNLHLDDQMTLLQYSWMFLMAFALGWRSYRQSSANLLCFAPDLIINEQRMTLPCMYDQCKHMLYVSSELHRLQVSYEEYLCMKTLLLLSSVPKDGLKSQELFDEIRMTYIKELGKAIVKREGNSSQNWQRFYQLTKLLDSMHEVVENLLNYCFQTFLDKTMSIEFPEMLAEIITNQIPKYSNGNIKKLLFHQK
Chain of Retinoic acid receptor RXR-alpha (Homo sapiens) (P19793 whole entry, looked up): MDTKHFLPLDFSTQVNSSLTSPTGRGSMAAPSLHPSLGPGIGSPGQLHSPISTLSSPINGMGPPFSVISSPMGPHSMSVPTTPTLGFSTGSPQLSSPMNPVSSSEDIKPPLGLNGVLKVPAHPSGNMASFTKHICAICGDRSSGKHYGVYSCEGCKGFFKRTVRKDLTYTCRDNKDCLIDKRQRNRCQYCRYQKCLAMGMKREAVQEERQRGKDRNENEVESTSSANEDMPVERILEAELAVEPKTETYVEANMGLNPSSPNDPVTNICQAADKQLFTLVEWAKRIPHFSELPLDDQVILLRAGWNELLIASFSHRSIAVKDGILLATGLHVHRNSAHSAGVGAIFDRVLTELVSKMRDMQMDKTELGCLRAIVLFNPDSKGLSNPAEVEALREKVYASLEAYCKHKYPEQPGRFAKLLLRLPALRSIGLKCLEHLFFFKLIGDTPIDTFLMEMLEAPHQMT
Chain of Peroxisome proliferator-activated receptor gamma (Homo sapiens) (P37231 whole entry, looked up): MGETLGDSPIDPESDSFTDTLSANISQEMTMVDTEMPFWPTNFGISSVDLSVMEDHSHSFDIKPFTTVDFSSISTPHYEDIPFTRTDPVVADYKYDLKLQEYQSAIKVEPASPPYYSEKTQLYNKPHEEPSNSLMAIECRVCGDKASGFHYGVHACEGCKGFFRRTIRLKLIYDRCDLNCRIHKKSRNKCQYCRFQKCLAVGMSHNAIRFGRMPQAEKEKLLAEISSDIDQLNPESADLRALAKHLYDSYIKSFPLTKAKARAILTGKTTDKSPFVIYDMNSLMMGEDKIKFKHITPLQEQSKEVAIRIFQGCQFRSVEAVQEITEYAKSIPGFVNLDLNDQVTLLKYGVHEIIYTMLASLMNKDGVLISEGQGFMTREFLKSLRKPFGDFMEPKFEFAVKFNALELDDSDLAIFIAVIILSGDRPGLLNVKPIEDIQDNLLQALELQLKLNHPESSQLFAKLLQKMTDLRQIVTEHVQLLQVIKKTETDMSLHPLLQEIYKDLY
Chain of Androgen receptor (Homo sapiens) (P10275 whole entry, looked up): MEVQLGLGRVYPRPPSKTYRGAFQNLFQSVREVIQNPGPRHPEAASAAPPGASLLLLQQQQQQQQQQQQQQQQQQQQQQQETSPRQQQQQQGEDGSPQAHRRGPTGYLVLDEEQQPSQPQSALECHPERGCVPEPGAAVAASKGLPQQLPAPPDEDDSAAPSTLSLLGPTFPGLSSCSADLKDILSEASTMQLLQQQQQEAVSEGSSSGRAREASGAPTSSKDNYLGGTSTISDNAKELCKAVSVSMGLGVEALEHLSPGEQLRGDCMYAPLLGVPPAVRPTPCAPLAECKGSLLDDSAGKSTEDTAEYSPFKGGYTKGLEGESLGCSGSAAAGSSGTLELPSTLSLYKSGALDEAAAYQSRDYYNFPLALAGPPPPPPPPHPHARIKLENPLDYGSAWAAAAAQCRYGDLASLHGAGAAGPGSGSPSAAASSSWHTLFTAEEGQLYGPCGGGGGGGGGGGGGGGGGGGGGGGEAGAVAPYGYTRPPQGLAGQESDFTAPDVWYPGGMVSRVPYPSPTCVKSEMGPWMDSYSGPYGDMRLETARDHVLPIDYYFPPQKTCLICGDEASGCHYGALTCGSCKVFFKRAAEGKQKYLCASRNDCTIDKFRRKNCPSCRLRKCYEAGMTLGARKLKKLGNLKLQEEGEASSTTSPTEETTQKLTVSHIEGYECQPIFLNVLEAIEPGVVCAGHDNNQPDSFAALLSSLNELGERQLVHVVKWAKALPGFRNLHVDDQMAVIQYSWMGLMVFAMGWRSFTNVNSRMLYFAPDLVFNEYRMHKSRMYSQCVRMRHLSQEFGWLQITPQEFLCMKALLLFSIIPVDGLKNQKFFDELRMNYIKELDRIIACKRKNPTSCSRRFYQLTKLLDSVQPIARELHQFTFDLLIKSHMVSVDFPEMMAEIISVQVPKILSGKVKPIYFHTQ
Chain of Estrogen receptor (Homo sapiens) (P03372 whole entry, looked up): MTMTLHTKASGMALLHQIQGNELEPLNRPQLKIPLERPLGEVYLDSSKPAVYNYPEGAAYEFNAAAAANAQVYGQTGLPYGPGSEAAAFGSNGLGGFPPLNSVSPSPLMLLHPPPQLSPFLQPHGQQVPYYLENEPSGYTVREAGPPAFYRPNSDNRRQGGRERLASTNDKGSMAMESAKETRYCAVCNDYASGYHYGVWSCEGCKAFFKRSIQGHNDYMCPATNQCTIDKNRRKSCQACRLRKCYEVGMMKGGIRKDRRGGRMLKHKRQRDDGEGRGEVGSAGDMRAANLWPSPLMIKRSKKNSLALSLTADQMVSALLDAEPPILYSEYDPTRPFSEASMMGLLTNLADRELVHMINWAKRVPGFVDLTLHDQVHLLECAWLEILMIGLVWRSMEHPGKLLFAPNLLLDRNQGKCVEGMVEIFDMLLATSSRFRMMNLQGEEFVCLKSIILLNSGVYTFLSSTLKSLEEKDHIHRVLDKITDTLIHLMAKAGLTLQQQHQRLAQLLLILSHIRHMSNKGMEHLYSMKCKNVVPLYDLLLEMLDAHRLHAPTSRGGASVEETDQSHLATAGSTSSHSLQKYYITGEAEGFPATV
Chain of Vitamin D3 receptor (Homo sapiens) (P11473 whole entry, looked up): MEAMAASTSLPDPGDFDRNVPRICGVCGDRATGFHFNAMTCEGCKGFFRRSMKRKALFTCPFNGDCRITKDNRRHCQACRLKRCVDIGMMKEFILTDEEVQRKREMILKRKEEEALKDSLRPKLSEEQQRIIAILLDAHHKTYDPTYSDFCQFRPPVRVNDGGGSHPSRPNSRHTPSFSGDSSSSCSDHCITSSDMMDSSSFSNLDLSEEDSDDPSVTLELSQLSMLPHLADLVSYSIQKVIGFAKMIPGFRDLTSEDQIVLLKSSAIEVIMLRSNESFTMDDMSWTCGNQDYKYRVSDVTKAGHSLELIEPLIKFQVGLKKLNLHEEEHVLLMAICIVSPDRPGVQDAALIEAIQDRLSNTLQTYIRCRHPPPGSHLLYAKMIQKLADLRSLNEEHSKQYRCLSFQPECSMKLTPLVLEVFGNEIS
Chain of Peroxisome proliferator-activated receptor alpha (Homo sapiens) (Q07869 whole entry, looked up, the tested form may be a part): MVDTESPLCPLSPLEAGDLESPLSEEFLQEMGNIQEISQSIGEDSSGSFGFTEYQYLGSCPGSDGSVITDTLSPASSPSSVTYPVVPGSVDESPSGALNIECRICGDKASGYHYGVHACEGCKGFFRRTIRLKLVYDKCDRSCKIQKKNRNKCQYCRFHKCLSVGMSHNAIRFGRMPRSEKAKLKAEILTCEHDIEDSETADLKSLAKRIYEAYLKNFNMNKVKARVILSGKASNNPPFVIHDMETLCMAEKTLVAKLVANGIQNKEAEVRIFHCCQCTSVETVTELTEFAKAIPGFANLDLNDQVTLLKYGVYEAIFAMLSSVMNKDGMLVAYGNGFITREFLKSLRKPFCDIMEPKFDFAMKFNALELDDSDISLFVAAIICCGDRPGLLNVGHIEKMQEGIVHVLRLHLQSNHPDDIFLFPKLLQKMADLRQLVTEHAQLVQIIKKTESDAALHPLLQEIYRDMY
Chain of Bile acid receptor (Homo sapiens) (Q96RI1 whole entry, looked up): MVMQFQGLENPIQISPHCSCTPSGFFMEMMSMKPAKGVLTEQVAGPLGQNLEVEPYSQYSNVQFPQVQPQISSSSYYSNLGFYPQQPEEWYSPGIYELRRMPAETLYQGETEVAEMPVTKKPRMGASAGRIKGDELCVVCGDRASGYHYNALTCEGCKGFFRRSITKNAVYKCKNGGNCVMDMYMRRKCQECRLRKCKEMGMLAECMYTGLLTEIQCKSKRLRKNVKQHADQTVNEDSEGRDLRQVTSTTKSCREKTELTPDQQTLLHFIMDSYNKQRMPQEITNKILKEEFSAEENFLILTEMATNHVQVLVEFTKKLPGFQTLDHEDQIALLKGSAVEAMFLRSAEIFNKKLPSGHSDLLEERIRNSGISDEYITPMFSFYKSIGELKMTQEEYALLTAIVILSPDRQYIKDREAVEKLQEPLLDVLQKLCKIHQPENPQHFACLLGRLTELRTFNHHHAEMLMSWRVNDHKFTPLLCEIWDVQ
Chain of DNA dC->dU-editing enzyme APOBEC-3G (Homo sapiens) (Q9HC16 whole entry, looked up): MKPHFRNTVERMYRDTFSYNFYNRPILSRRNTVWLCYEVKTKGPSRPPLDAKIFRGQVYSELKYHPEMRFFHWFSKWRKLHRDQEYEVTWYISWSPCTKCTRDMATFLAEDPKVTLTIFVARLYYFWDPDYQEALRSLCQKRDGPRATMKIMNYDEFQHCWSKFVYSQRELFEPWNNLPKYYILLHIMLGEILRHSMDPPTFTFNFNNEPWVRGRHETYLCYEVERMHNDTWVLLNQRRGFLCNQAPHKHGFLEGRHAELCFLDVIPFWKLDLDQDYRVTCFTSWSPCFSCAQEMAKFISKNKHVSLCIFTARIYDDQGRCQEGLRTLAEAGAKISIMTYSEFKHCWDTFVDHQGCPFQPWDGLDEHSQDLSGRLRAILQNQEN

For `CC(C)(C)C(O)/C(=C\c1ccc(Cl)cc1)n1cncn1` (stereo not drawn), the Potency result in assay [1], in assay [2], in [5], in assay [7], in assay [9] and in [11] was “inactive” in each case. Moreover, the Potency entry in [12], in assay [15], in assay [16], in [23] and in [26] was “inactive” in each case. Besides, the activation in assay [3] was -3.93% (inactive); in [6], 0.903% (inactive); in [19] it was -2.96% (inactive); in [20] it was -1.6% (inactive); in [21] it was 3.57% (inactive). For the same compound, the outcome in assay [4], in assay [10] and in [13] was inactive. Besides, the max response is -55.9% in assay [8]; 16.3% in assay [14]; -0.493% in assay [17]; -24.9% (inactive) in assay [18]; 6.34% (inactive) in assay [22]; -4.78% (inactive) in assay [24]. The max response in assay [25] is -13.5% (inactive).
As for `COc1ccc(-c2coc3ccc(OC4OC(COC(C)=O)C(OC(C)=O)C(OC(C)=O)C4OC(C)=O)c(OC(C)=O)c3c2=O)cc1` (stereo not drawn), the Potency result in assay [27] and in [28] was “inactive” each time.
